Source: PubChem BioAssay (National Center for Advancing Translational Sciences (NCATS))
Hits are enriched below; roughly 15% of the tested compounds scored in any of these assays.
TDP1 cell CPT – growth inhibition of DT40 Tdp1-/-;hTDP1 cells with camptothecin (screen for TDP1 inhibitors); 420,000 tested, 12% active; AID 686979; Potency, µM (titrated, usually from 46.2 µM), inactives show at the top dose activity change, negative = growth inhibition, actives largely listed as inhibitors; chicken DT40 Tdp1-/-;hTDP1 cells + 20 nM CPT, ATP luminescence, 48 h; further: nearly all actives have a fitted effect of over 55% in size
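Chicken DT40 Tdp1-/- cells complemented with human TDP1, 400 cells/well, exposed to compounds plus 20 nM camptothecin for at least 48 h at 37 C; viability read as ATP content by CellTiter-Glo luminescence.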
ELG1 repair inh – blocks ELG1-dependent DNA repair in HEK293T cells | HEK293T ELG1-luciferase reporter, luminescence, 16 h; DNA damage induced by 5-fluorouridine | Potency, µM (top dose mostly 46.1 µM), without a hit: top-dose activity change, negative = inhibition, usual class: inhibitors | 330,000 tested, 2.3% active; further: nearly all actives have a fitted effect of over 55% in size
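5-Fluorouridine DNA damage + compound/DMSO, 2,000 cells/well, 16 h, 37 °C/5% CO2. ONE-Glo, 30 min RT, luminescence. Readout = decrease in reporter signal.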
12-LOX inh – inhibitors of human 12S-lipoxygenase ALOX12. 580,000 tested, 1.1% active. purified 12hLO, xylenol orange hydroperoxide absorbance. Potency, µM (titrated, usually from 108 µM), without a hit: at the top dose activity change, negative = inhibition, actives largely listed as inhibitors. P18054
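Purified human 12hLO (150 nM final) in 25 mM Hepes, 0.01% Triton X-100, pH 7.0 was preincubated 15 min at room temperature with compound. Then 40 uM arachidonic acid was added, 30 min. Hydroperoxide was read by Fe-XO absorbance ratio 573/405 nm.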
RORg inh – ROR gamma (mouse) transcription inhibition; Potency, µM (series often up to 53.6 µM), inactives show top-dose activity change, negative = inhibition, usual class: inhibitors; AID 2551; P51450; 310,000 tested, 5.4% active; Drosophila S2 Gal4-RORgamma UAS-luciferase reporter, 20 h; further: nearly all actives have a fitted effect of over 60% in size
Target sequence (P51450 whole entry, looked up, the tested form may be a part): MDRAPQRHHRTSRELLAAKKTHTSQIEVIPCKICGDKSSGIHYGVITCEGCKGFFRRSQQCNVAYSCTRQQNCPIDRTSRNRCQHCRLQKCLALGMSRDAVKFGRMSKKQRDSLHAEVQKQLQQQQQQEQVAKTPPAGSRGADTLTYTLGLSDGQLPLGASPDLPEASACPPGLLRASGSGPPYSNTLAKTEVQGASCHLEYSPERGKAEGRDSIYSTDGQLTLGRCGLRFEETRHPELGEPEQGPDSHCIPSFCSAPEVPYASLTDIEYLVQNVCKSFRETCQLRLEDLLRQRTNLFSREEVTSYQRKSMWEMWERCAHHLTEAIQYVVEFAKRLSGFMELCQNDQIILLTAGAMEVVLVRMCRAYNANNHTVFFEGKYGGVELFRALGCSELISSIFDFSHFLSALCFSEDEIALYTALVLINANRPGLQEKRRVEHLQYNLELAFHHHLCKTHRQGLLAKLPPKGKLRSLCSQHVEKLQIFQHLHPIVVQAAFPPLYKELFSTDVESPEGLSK
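Using a luciferase readout, inhibitors were identified by reduced reporter activity in Drosophila cells coexpressing a copper-inducible Gal4–ROR gamma fusion and UAS-driven Photinus luciferase, incubated 20 hr after 700 uM copper sulfate.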
Gal4-VP16 FLuc – Gal4-VP16 reporter inhibition counter-screen; Drosophila S2 Gal4-VP16 UAS-luciferase, luminescence, 20 h; Potency, µM (doses to about 53.6 µM), inactives show at the top dose activity, negative = inhibition, hits mostly inhibitors; 310,000 tested, 3.5% active;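 further: Gal4-VP16 expression switched on by copper sulfate through the metallothionein promoter; nearly all actives have a fitted effect of over 50% in size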
DT40 TDP1 no CPT – qHTS for Inhibitors of human tyrosyl-DNA phosphodiesterase 1 (TDP1): qHTS in cells in absence of CPT; DT40 Tdp1-/- hTDP1 cells, no CPT, ATP luminescence, 48 h; Potency, µM (titrated, usually from 46.2 µM), for inactives: at the top dose activity change, negative = growth inhibition, usual class: inhibitors; 420,000 tested, 15% active; further: nearly all actives have a fitted effect of over 55% in size
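Cells were dispensed at 400 per well, compounds added by pin tool, plates incubated ≥48 hr at 37 °C, then CellTiter-Glo added for 30 min at room temperature before luminescence reading. Line: DT40 Tdp1-/- complemented with hTDP1; camptothecin omitted.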
* hit, by the source's call; u = inconclusive; x = no result shown; [ ] = remark or other dose. The call rests on the fitted dose curve; in most records, active means well fitted curve in the direction sought with a large enough effect; inconclusive means small, poorly fitted or top-dose-only effect, or another doubt; inactive means no such curve, though single readings can be large; an effect the other way counts as inactive or inconclusive. On the % scale 0 is the no-effect control and ±100 the full control effect; potency means the concentration at half of the fitted maximal effect.

SMILES	TDP1 cell CPT	ELG1 repair inh	12-LOX inh	RORg inh	Gal4-VP16 FLuc	DT40 TDP1 no CPT
Cc1nn(C)c(NC(=O)c2ccccc2Cl)c1Br	-9%	18%	0%	1%	4%	16%
COc1cc(=O)n2c(c1C(=O)Nc1cc(Cl)ccc1F)CCCC2	x	x	43%	x	x	x
CCCCCCOC(=O)c1ccccc1	x	x	3%[176 µM]	x	x	x
Cn1cnnc1SCC(=O)Nc1ccc2nc(SCc3ccccc3Cl)sc2c1	13%	u	3%	u	u	2%
Cc1nc(Sc2nnnn2C2CC2)c2c(-c3ccccc3)csc2n1	u	x	x	x	x	11µM*
COc1cccc(Nc2nc(C(N)CO)cs2)n1 (centres undefined)	u	x	6%	x	x	u
O=C(COc1ccc(Oc2ccccc2)cc1)NC1CCS(=O)(=O)C1 (centres undefined)	u	u	-1%	x	x	u
Cc1nc(N2CCN(c3ccccn3)CC2)c2c(C)c(C(=O)Nc3c(F)cc(F)cc3Br)sc2n1	16µM*	23µM*	15%	13%	25%	13µM*
CC(Oc1ccc(F)cc1)C(=O)Nc1nc(-c2ccc(F)cc2)ns1 (centres undefined)	u	x	u	x	x	13µM*
C/C(=N/O)c1cc(Cl)ccc1O	x	x	-17%	x	x	x
COc1ccc(NC(=O)CN(C)C(=O)c2ccc3[nH]c4c(c3c2)CC(C)CC4)cc1 (centres undefined)	-19%	u	u	x	x	23µM*
CCCCC(=O)Nc1ccc(S(=O)(=O)N2CCCCC2c2cccnc2)cc1 (centres undefined)	18µM*	-16%	0%	16%	-7%	13µM*
CCOc1ncccc1C(=O)N1CCN(c2cc(Cl)ccc2C)CC1	0.82µM*	u	5%	1%	6%	0.65µM*
Cc1cccc(N2CCN(C(=O)c3noc(-c4ccc5c(c4)OCO5)n3)CC2)c1C	x	x	18%	x	x	x
COc1ccc(CN2C(=O)CN(C3CCCCCC3)C(=O)C2c2ccc(F)cc2)cc1 (centres undefined)	u	-4%	7%	28%	11%	u
COc1ccc(N/C=C/C(=O)c2ccccc2)cc1	-18%	u	11%	7.9µM*	10µM*	u
C/C(=N\NC(=O)c1ccccc1)c1cccc(Br)c1	-31%	u	-1%	-121%	u	-18%
CC(/C=N/NC(=O)c1nnn(-c2nonc2N)c1CN1CCCCC1)=C\c1ccccc1	u	-21%	-27%	0%	u	u
COc1ccc(CN(C)Cc2c(O)ccc3ccccc23)cc1	u	2%	10µM*	-18%	4%	-2%
Fc1ccc(Nc2ncncc2-c2ccoc2)cc1	-14%	x	40µM*	-1%	-1%	-12%
Cc1ccc2nc(NCc3ccccc3)[nH]c2c1	4.1µM*	u	-1%	40%[10 µM]	u	4.6µM*
CCOc1ccc(S(=O)(=O)N2CCCCCC2)cc1	2%	0%	2%	13%	10%	-15%
Cc1nc2ccccc2nc1N/N=C/c1ccc(O)cc1	-3%	u	-22%	u	-23%	0%
CC(C)(C)OC(=O)N[C@@H](Cc1ccccc1)c1nnc(S(=O)(=O)Cc2ccccc2)o1	x	-19%	4%	4.5µM*	4.5µM*	x
O=S(=O)(c1ccc(Oc2ccc(Br)cc2)cc1)N1CCOCC1	16µM*	-16%	0%	u	u	23µM*
SMILES	TDP1 cell CPT	ELG1 repair inh	12-LOX inh	RORg inh	Gal4-VP16 FLuc	DT40 TDP1 no CPT
COc1cccc(S(=O)(=O)N2CCCCC2c2nc(C3CC3)n[nH]2)c1 (centres undefined)	x	x	38%	x	x	x
CCOC(=O)/C(C#N)=C/c1cc(C)n(-c2ccccc2)c1C	16µM*	u	-26%	-44%	u	21µM*
N#C/C(=N\Nc1ccc(S(=O)(=O)N2CCc3ccccc32)cc1)C(N)=S	-18%	6.5µM*	16µM*	11µM*	u	12µM*
CCNC(=S)NS(=O)(=O)c1ccc(CC)cc1	-7%	1%	6.3µM*	13µM*	u	-6%
Clc1ccc(CNC2CCN(Cc3ccccc3)CC2)cc1	-98%	-6%	8.9µM*	0%[1.91 µM]	1%	u
COc1ccc(-c2nc(-c3nonc3N)no2)cc1	x	x	17%	x	x	x
COc1ccc(NC(=S)Nc2cc(C)cc(C)n2)cc1OC	-1%	6%	-24%	46%	u	-23%
CCN(CC)c1cc2c(c3c1ccn3C)C1CCC2C1 (centres undefined)	26µM*	x	u	x	x	u
Cc1c(C(=O)NCCCN2CCOCC2)sc2nc(-c3ccc(F)cc3)cn12	u	-4%	5%	3%	0%	u
CCOC(=O)c1ccc(NC(=S)N2CCSC2c2c(F)cc(F)cc2F)cc1 (centres undefined)	23µM*	u	-1%	13µM*	u	26µM*
O=C(c1ccc(Cn2cncn2)o1)N1CCCCCC1c1nnc(-c2ccccc2)o1 (centres undefined)	x	x	13%	x	x	x
COc1cc(OC)cc(C(=O)/C(=C/c2cccnc2)c2nc3ccccc3o2)c1	x	x	-7%	x	x	x
O=C(O)CCC(=O)NC(Cc1c[nH]c2ccccc12)C(=O)O (centres undefined)	x	x	-93%	x	x	x
Nc1nonc1C(=O)N1CCN(C(=O)Nc2ccccc2Cl)CC1	x	x	-5%	x	x	x
CC1(CCc2ccc3c(c2)OCO3)NC(=O)c2ccccc2N1 (centres undefined)	23µM*	-8%	0%	u	0%	u
O=C(c1ccc(CS(=O)(=O)c2c(Cl)cccc2Cl)o1)N1CCN(c2ccccc2)CC1	u	x	-3%	x	x	15µM*
O=C(Nc1ccc(S(=O)(=O)N2CCCCC2c2cccnc2)cc1)c1ccc(Br)cc1 (centres undefined)	16µM*	x	-11%	x	x	9.2µM*
CCOc1ccc(N(CC(=O)NC2CCCCC2)C(=O)CSc2nnc(COc3ccccc3)o2)cc1	u	18µM*	-15%	39%	-28%	u
O=C(CN1C(=O)c2ccccc2S1(=O)=O)NCc1ccccc1Cl	-4%	7%	8%	26%	1%	7%
O=C(Nc1ccc2c(c1)OCO2)N1CCN(c2cccc(C(F)(F)F)c2)CC1	9.2µM*	-7%	-14%	16%	-13%	21µM*
COc1cccc(CNC23CC4CC(CC(C4)C2)C3)c1OCc1ccccc1	9.2µM*	u	-25%	2%	4%	10µM*
